{"source": "the supplement of paper PMC8728848", "binders": {"B1": {"name": "Clec18C (Homo sapiens) (protein)", "chain": "MLHPETSPGRGHLLAVLLALLGTAWAEVWPPQLQEQAPMAGALNRKESFLLLSLHNRLRSWVQPPAADMRRLDWSDSLAQLAQARAALCGTPTPSLASGLWRTLQVGWNMQLLPAGLVSFVEVVSLWFAEGQRYSHAAGECARNATCTHYTQLVWATSSQLGCGRHLCSAGQAAIEAFVCAYSPRGNWEVNGKTIVPYKKGAWCSLCTASVSGCFKAWDHAGGLCEVPRNPCRMSCQNHGRLNISTCHCHCPPGYTGRYCQVRCSLQCVHGRLREEECSCVCDIGYGGAQCATKVHFPFHTCDLRIDGDCFMVSSEADTYYRARMKCQRKGGVLAQIKSQKVQDILAFYLGRLETTNEVIDSDFETRNFWIGLTYKTAKDSFRWATGEHQAFTSFAFGQPDNHGFGNCVELQASAAFNWNNQRCKTRNRYICQFAQEHISRWGPGS"}}, "experiment_in_all_cases": "glycan array binding signal (z-score within array); higher = stronger binding", "details_in_all_cases": "glycan notation: IUPAC condensed, linker removed", "key": {"[1]": {"molecular_target": "Fuc(a1-2)Gal(b1-3)GlcNAc(b1-2)Man(a1-3)[Fuc(a1-2)Gal(b1-3)GlcNAc(b1-2)Man(a1-6)]Man(b1-4)GlcNAc(b1-4)GlcNAc", "method_in_brief": "(§1)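 Glycan array data came from 3228 arrays in the Consortium for Functional Glycomics database, and only arrays with an available protein sequence were kept. Glycan names were put into IUPAC-condensed notation, and columns mapping to the same glycan were averaged. The binding signal is a within-array Z-score, averaged across arrays of one protein sequence run at different concentrations or buffers and across linkers. A negative Z-score can be read as non-binding.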"}, "[2]": {"molecular_target": "Fuc(a1-2)Gal(b1-3)[Fuc(a1-4)]GlcNAc(b1-2)Man(a1-3)[Fuc(a1-2)Gal(b1-3)[Fuc(a1-4)]GlcNAc(b1-2)Man(a1-3)]Man(b1-4)GlcNAc(b1-4)GlcNAc", "method_in_brief": "as §1"}, "[3]": {"molecular_target": "Fuc(a1-2)Gal(b1-4)GlcNAc(b1-3)Gal(b1-4)GlcNAc(b1-2)Man(a1-3)[Fuc(a1-2)Gal(b1-4)GlcNAc(b1-3)Gal(b1-4)GlcNAc(b1-2)Man(a1-6)]Man(b1-4)GlcNAc(b1-4)GlcNAc", "method_in_brief": "as §1"}, "[4]": {"molecular_target": "Fuc(a1-2)Gal(b1-4)GlcNAc(b1-3)GalNAc", "method_in_brief": "as §1"}, "[5]": {"molecular_target": "Fuc(a1-2)Gal6S(b1-3)GlcNAc6S", "method_in_brief": "as §1"}, "Fuc(a1-2)[Gal(a1-3)]Gal": {"molecular_target": "Fuc(a1-2)[Gal(a1-3)]Gal", "method_in_brief": "as §1"}, "[6]": {"molecular_target": "Fuc(a1-2)[Gal(a1-3)]Gal(b1-3)GlcNAc(b1-2)Man(a1-3)[Fuc(a1-2)[Gal(a1-3)]Gal(b1-3)GlcNAc(b1-2)Man(a1-6)]Man(b1-4)GlcNAc(b1-4)GlcNAc", "method_in_brief": "as §1"}, "[7]": {"molecular_target": "Fuc(a1-3)[Gal(b1-4)]GlcNAc(b1-3)Gal(b1-4)[Fuc(a1-3)]GlcNAc", "method_in_brief": "as §1"}, "[8]": {"molecular_target": "Fuc(a1-3)[GalNAc(b1-4)]GlcNAc6S", "method_in_brief": "as §1"}, "Gal(a1-4)Gal(b1-4)GlcNAc": {"molecular_target": "Gal(a1-4)Gal(b1-4)GlcNAc", "method_in_brief": "as §1"}, "[9]": {"molecular_target": "Gal(b1-3)GlcNAc(b1-2)[Gal(b1-3)GlcNAc(b1-6)]Man(a1-6)[Gal(b1-3)GlcNAc(b1-2)Man(a1-3)]Man(b1-4)GlcNAc(b1-4)GlcNAc", "method_in_brief": "as §1"}, "[10]": {"molecular_target": "Gal(b1-3)GlcNAc(b1-3)Gal(b1-3)GlcNAc", "method_in_brief": "as §1"}, "[11]": {"molecular_target": "Gal(b1-3)GlcNAc(b1-3)Gal(b1-4)Glc", "method_in_brief": "as §1"}, "[12]": {"molecular_target": "Gal(b1-3)[GlcNAc(b1-6)]GalNAc", "method_in_brief": "as §1"}, "[13]": {"molecular_target": "Gal(b1-4)GlcNAc(b1-2)Man(a1-3)[Gal(b1-4)GlcNAc(b1-2)Man(a1-6)]Man(b1-4)GlcNAc(b1-4)GlcNAc", "method_in_brief": "as §1"}, "[14]": {"molecular_target": "Gal(b1-4)GlcNAc(b1-2)Man(a1-3)[Gal(b1-4)GlcNAc(b1-2)Man(a1-6)][GlcNAc(b1-4)]Man(b1-4)GlcNAc(b1-4)[Fuc(a1-6)]GlcNAc", "method_in_brief": "as §1"}, "[15]": {"molecular_target": "Gal(b1-4)GlcNAc(b1-3)Gal(b1-3)GalNAc", "method_in_brief": "as §1"}, "[16]": {"molecular_target": "Gal(b1-4)GlcNAc(b1-3)Gal(b1-4)GlcNAc(b1-3)Gal(b1-4)GlcNAc(b1-3)Gal(b1-4)GlcNAc(b1-2)Man(a1-3)[Gal(b1-4)GlcNAc(b1-3)Gal(b1-4)GlcNAc(b1-3)Gal(b1-4)GlcNAc(b1-3)Gal(b1-4)GlcNAc(b1-2)Man(a1-6)]Man(b1-4)GlcNAc(b1-4)GlcNAc", "method_in_brief": "as §1"}, "[17]": {"molecular_target": "Gal(b1-4)GlcNAc(b1-3)Gal(b1-4)GlcNAc(b1-3)Gal(b1-4)GlcNAc(b1-3)Gal(b1-4)GlcNAc(b1-2)Man(a1-3)[Gal(b1-4)GlcNAc(b1-3)Gal(b1-4)GlcNAc(b1-3)Gal(b1-4)GlcNAc(b1-3)Gal(b1-4)GlcNAc(b1-2)Man(a1-6)]Man(b1-4)GlcNAc(b1-4)[Fuc(a1-6)]GlcNAc", "method_in_brief": "as §1"}, "[18]": {"molecular_target": "Gal(b1-4)GlcNAc(b1-3)Gal(b1-4)GlcNAc(b1-3)Gal(b1-4)GlcNAc(b1-3)Gal(b1-4)GlcNAc(b1-3)Gal(b1-4)GlcNAc(b1-2)Man(a1-3)[Gal(b1-4)GlcNAc(b1-3)Gal(b1-4)GlcNAc(b1-3)Gal(b1-4)GlcNAc(b1-3)Gal(b1-4)GlcNAc(b1-3)Gal(b1-4)GlcNAc(b1-2)Man(a1-6)]Man(b1-4)GlcNAc(b1-4)[Fuc(a1-6)]GlcNAc", "method_in_brief": "as §1"}, "[19]": {"molecular_target": "Gal(b1-4)GlcNAc(b1-3)[Fuc(a1-3)GlcNAc(b1-6)]Gal(b1-4)Glc", "method_in_brief": "as §1"}, "[20]": {"molecular_target": "Gal(b1-4)GlcNAc(b1-3)[Gal(b1-4)GlcNAc(b1-6)]Gal(b1-4)GlcNAc", "method_in_brief": "as §1"}, "Gal(b1-4)GlcNAc6P": {"molecular_target": "Gal(b1-4)GlcNAc6P", "method_in_brief": "as §1"}, "Gal3S(b1-4)Glc6S": {"molecular_target": "Gal3S(b1-4)Glc6S", "method_in_brief": "as §1"}, "[21]": {"molecular_target": "Gal3S(b1-4)[Fuc(a1-3)]GlcNAc6S", "method_in_brief": "as §1"}, "GalNAc(b1-3)GlcNAc": {"molecular_target": "GalNAc(b1-3)GlcNAc", "method_in_brief": "as §1"}, "[22]": {"molecular_target": "GalNAc3S(b1-4)[Fuc(a1-3)]GlcNAc", "method_in_brief": "as §1"}, "[23]": {"molecular_target": "GlcA3S(b1-3)Gal(b1-4)GlcNAc(b1-3)Gal(b1-4)Glc", "method_in_brief": "as §1"}, "[24]": {"molecular_target": "GlcNAc(b1-3)Gal(b1-4)GlcNAc(b1-2)[GlcNAc(b1-3)Gal(b1-4)GlcNAc(b1-6)]Man(a1-6)[GlcNAc(b1-3)Gal(b1-4)GlcNAc(b1-2)Man(a1-3)]Man(b1-4)GlcNAc(b1-4)GlcNAc", "method_in_brief": "as §1"}, "[25]": {"molecular_target": "GlcNAc(b1-3)Gal(b1-4)GlcNAc(b1-6)[Gal(b1-3)]GalNAc", "method_in_brief": "as §1"}, "Man(a1-3)[Man(a1-6)]Man": {"molecular_target": "Man(a1-3)[Man(a1-6)]Man", "method_in_brief": "as §1"}, "[26]": {"molecular_target": "Neu5Ac(a2-3)Gal(b1-3)GlcNAc(b1-6)GalNAc", "method_in_brief": "as §1"}, "[27]": {"molecular_target": "Neu5Ac(a2-3)Gal(b1-4)GlcNAc(b1-6)GalNAc", "method_in_brief": "as §1"}, "[28]": {"molecular_target": "Neu5Ac(a2-6)Gal(b1-4)GlcNAc(b1-2)Man(a1-3)[Man(a1-6)]Man(b1-4)GlcNAc(b1-4)GlcNAc", "method_in_brief": "as §1"}, "[29]": {"molecular_target": "Neu5Ac(a2-6)Gal(b1-4)GlcNAc(b1-2)Man(a1-3)[Neu5Ac(a2-6)Gal(b1-4)GlcNAc(b1-2)Man(a1-6)]Man(b1-4)GlcNAc(b1-4)GlcNAc", "method_in_brief": "as §1"}, "[30]": {"molecular_target": "Neu5Ac(a2-6)Gal(b1-4)GlcNAc(b1-3)Gal(b1-3)GlcNAc", "method_in_brief": "as §1"}, "[31]": {"molecular_target": "Neu5Ac(a2-6)Gal(b1-4)GlcNAc(b1-3)Gal(b1-4)GlcNAc", "method_in_brief": "as §1"}, "Neu5Ac(a2-6)GalNAc": {"molecular_target": "Neu5Ac(a2-6)GalNAc", "method_in_brief": "as §1"}, "Neu5Gc(a2-6)GalNAc": {"molecular_target": "Neu5Gc(a2-6)GalNAc", "method_in_brief": "as §1"}}, "note": "This is one part of a sample in which the strongest signals are shown more often than they occur."}
{"binder": "B1", "values": [{"measurement": "glycan array binding signal (z-score)", "setting": "[1]", "value": 3.46}, {"measurement": "glycan array binding signal (z-score)", "setting": "[2]", "value": 0.055}, {"measurement": "glycan array binding signal (z-score)", "setting": "[3]", "value": 0.124}, {"measurement": "glycan array binding signal (z-score)", "setting": "[4]", "value": 3.79}, {"measurement": "glycan array binding signal (z-score)", "setting": "[5]", "value": -0.032}, {"measurement": "glycan array binding signal (z-score)", "setting": "Fuc(a1-2)[Gal(a1-3)]Gal", "value": -0.382}, {"measurement": "glycan array binding signal (z-score)", "setting": "[6]", "value": -0.479}, {"measurement": "glycan array binding signal (z-score)", "setting": "[7]", "value": -0.261}, {"measurement": "glycan array binding signal (z-score)", "setting": "[8]", "value": 0.313}, {"measurement": "glycan array binding signal (z-score)", "setting": "Gal(a1-4)Gal(b1-4)GlcNAc", "value": 1.24}, {"measurement": "glycan array binding signal (z-score)", "setting": "[9]", "value": -0.547}, {"measurement": "glycan array binding signal (z-score)", "setting": "[10]", "value": -0.443}, {"measurement": "glycan array binding signal (z-score)", "setting": "[11]", "value": -0.457}, {"measurement": "glycan array binding signal (z-score)", "setting": "[12]", "value": 4.42}, {"measurement": "glycan array binding signal (z-score)", "setting": "[13]", "value": 5.03}, {"measurement": "glycan array binding signal (z-score)", "setting": "[14]", "value": 1.07}, {"measurement": "glycan array binding signal (z-score)", "setting": "[15]", "value": 5.75}, {"measurement": "glycan array binding signal (z-score)", "setting": "[16]", "value": 1.91}, {"measurement": "glycan array binding signal (z-score)", "setting": "[17]", "value": -0.276}, {"measurement": "glycan array binding signal (z-score)", "setting": "[18]", "value": 3.34}, {"measurement": "glycan array binding signal (z-score)", "setting": "[19]", "value": -0.356}, {"measurement": "glycan array binding signal (z-score)", "setting": "[20]", "value": 7.63}, {"measurement": "glycan array binding signal (z-score)", "setting": "Gal(b1-4)GlcNAc6P", "value": 5.02}, {"measurement": "glycan array binding signal (z-score)", "setting": "Gal3S(b1-4)Glc6S", "value": -0.387}, {"measurement": "glycan array binding signal (z-score)", "setting": "[21]", "value": -0.116}, {"measurement": "glycan array binding signal (z-score)", "setting": "GalNAc(b1-3)GlcNAc", "value": 3.98}, {"measurement": "glycan array binding signal (z-score)", "setting": "[22]", "value": -0.342}, {"measurement": "glycan array binding signal (z-score)", "setting": "[23]", "value": -0.395}, {"measurement": "glycan array binding signal (z-score)", "setting": "[24]", "value": -0.368}, {"measurement": "glycan array binding signal (z-score)", "setting": "[25]", "value": -0.398}, {"measurement": "glycan array binding signal (z-score)", "setting": "Man(a1-3)[Man(a1-6)]Man", "value": -0.507}, {"measurement": "glycan array binding signal (z-score)", "setting": "[26]", "value": -0.247}, {"measurement": "glycan array binding signal (z-score)", "setting": "[27]", "value": 3.92}, {"measurement": "glycan array binding signal (z-score)", "setting": "[28]", "value": -0.24}, {"measurement": "glycan array binding signal (z-score)", "setting": "[29]", "value": 0.183}, {"measurement": "glycan array binding signal (z-score)", "setting": "[30]", "value": 0.131}, {"measurement": "glycan array binding signal (z-score)", "setting": "[31]", "value": 3.16}, {"measurement": "glycan array binding signal (z-score)", "setting": "Neu5Ac(a2-6)GalNAc", "value": 5.42}, {"measurement": "glycan array binding signal (z-score)", "setting": "Neu5Gc(a2-6)GalNAc", "value": -0.265}]}
